Data as given in PubChem BioAssay (EPA / NIEHS).
Active and inactive are the calls of the source. The calls were made as follows: active = hit-call score of the fitted dose curve at least 0.9, where 1 is the maximum; inactive = score below 0.9.

Legend:
[1] = ATG_CRE_CIS: Attagene CIS-FACTORIAL HepG2 Assay for human cAMP Responsive Element (CRE) binding protein 3 (AID 2282926); details: HepG2 CRE cis-reporter, Attagene multiplexed mRNA; actives raise or lower the signal
Summary of the method: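 Cells carrying cis-regulated reporter constructs respond through their own endogenous factors. After 24 h treatment, RNA is reverse-transcribed, amplified, labelled and sized by capillary electrophoresis; up- and down-regulation are both scored against vehicle.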

[2] = molecular target: CCAAT/enhancer-binding protein beta (Homo sapiens) (UniProt P17676); test: ATG_C_EBP_CIS: Attagene CIS-FACTORIAL HepG2 Assay for human CCAAT/Enhancer Binding Protein (C/EBP) beta (AID 2282927); details: HepG2 Attagene cis-factorial transcription factor reporter; actives raise or lower the signal
Chain of CCAAT/enhancer-binding protein beta (Homo sapiens) (P17676 whole entry, looked up): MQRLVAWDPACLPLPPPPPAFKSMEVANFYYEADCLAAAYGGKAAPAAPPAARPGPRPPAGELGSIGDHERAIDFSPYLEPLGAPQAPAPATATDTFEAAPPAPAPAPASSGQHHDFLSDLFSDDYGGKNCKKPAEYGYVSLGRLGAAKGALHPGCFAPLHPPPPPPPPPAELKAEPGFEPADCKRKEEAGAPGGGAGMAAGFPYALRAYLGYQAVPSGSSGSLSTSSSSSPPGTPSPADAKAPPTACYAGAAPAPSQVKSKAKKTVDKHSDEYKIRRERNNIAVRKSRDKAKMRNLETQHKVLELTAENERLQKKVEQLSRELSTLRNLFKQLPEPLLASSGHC
Summary of the method: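 Transiently transfected HepG2 (MRTU library, endogenous TF-driven promoters); 24 h dosing; total RNA → oligo(dT) RT → PCR → 6-FAM primer extension → HpaI digest → CE; fit bidirectionally vs DMSO.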

[3] = ATG_CMV_CIS: Attagene CIS-FACTORIAL HepG2 Assay for human CMV (Internal Marker) (AID 2282928); details: HepG2 CMV promoter reporter, transcription factor profiling; actives raise or lower the signal;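 also: endpoint acts as a background internal control marker rather than a target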
Summary of the method: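 24 h chemical treatment, HepG2 with transient multi-reporter transfection; RNA → oligo(dT) RT → PCR → 6-FAM extension → HpaI digest → CE fluorescence. Bidirectional fit, DMSO negative control.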

[4] = ATG_DR4_LXR_CIS: Attagene CIS-FACTORIAL HepG2 Assay for human Liver X Receptor (LXR), DR4 submotif (AID 2282929); details: HepG2 Attagene DR4 cis-reporter, mRNA transcription; actives raise or lower the signal
Summary of the method: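 DR4 cis-reporter in HepG2, 24 h exposure. Detection: RT-PCR, 6-FAM labelling, CE fragment analysis. Endpoint fitted bidirectionally, DMSO = baseline.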

[5] = molecular target: Aryl hydrocarbon receptor (Homo sapiens) (UniProt P35869); test: ATG_Ahr_CIS: Attagene CIS-FACTORIAL HepG2 Assay for human Aryl Hydrocarbon Receptor (Ahr) (AID 2282930); details: HepG2 AhR cis-factorial reporter transcription; actives raise or lower the signal
Chain of Aryl hydrocarbon receptor (Homo sapiens) (P35869 whole entry, looked up): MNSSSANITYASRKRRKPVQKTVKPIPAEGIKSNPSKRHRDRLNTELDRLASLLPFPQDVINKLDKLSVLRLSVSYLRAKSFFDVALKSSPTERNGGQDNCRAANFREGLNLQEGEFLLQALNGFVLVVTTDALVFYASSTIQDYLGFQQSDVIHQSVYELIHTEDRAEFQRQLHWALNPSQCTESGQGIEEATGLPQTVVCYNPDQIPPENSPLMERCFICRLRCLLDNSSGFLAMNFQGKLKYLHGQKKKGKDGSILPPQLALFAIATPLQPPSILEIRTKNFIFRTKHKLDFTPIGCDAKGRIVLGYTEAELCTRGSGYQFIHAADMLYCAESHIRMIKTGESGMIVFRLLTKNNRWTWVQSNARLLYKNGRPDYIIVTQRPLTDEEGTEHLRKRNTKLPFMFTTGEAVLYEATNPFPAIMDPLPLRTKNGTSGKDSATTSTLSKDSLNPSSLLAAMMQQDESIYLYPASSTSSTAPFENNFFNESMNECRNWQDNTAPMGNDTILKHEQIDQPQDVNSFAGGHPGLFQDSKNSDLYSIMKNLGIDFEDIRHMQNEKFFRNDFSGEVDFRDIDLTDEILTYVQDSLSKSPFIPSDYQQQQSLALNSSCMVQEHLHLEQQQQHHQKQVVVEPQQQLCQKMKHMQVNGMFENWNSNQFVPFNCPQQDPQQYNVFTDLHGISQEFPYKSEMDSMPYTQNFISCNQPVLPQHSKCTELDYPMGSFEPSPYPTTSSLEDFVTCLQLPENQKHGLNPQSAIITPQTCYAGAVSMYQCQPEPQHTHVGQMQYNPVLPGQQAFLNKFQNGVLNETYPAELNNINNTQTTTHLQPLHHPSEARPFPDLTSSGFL
Summary of the method: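 Read-out: reporter mRNA quantified by RT-PCR with fluorescent primer extension and capillary electrophoresis. Human HepG2 liver cells carried transfected cis-promoter reporter units and were exposed to chemical for 24 h; gain or loss fitted relative to DMSO.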

[6] = ATG_AP_1_CIS: Attagene CIS-FACTORIAL HepG2 Assay for human Activator Protein 1 (AP-1) (AID 2282931); details: HepG2 Attagene cis-factorial AP-1 reporter mRNA; actives raise or lower the signal
Summary of the method: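 Cis-regulated reporter units transiently expressed in HepG2 report endogenous transcription-factor activity. Signal: reporter mRNA at 24 h, via RT-PCR and fluorescent capillary electrophoresis. Endpoint derived by bidirectional fitting, DMSO as negative control.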

[7] = ATG_AP_2_CIS: Attagene CIS-FACTORIAL HepG2 Assay for human Activator Protein 2 (AP-2) (AID 2282932); details: HepG2 AP-2 cis-reporter, Attagene transcription factor profiling; actives raise or lower the signal
Summary of the method: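 Read-out: fluorescent reporter mRNA via RT-PCR and capillary electrophoresis, 24 h post-dose in transiently transfected HepG2. Endogenous factors drive cis-promoter reporters; gain or loss of signal fitted bidirectionally against DMSO.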

[8] = ATG_BRE_CIS: Attagene CIS-FACTORIAL HepG2 Assay for human Bone Morphogenetic Protein (BMP) Response Element (BRE) (AID 2282933); details: HepG2 BMP response element reporter, Attagene transcription factor profiling; actives raise or lower the signal
Summary of the method: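 Multiplexed cis-reporter assay, HepG2, 24 h exposure. mRNA from reporter units quantified via RT-PCR/CE; DMSO baseline; bidirectional curve fit.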

[9] = molecular target: Retinoic acid receptor alpha (Homo sapiens) (UniProt P10276); test: ATG_DR5_RAR_CIS: Attagene CIS-FACTORIAL HepG2 Assay for human Retinoic Acid Receptor Alpha (RARE), DR5 submotif (AID 2282934); details: HepG2 Attagene cis-factorial RARE DR5 reporter, mRNA; actives raise or lower the signal;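 as to AC50: reporter responds to endogenous RAR alpha beta and gamma in HepG2 not RARA alone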
Chain of Retinoic acid receptor alpha (Homo sapiens) (P10276 whole entry, looked up): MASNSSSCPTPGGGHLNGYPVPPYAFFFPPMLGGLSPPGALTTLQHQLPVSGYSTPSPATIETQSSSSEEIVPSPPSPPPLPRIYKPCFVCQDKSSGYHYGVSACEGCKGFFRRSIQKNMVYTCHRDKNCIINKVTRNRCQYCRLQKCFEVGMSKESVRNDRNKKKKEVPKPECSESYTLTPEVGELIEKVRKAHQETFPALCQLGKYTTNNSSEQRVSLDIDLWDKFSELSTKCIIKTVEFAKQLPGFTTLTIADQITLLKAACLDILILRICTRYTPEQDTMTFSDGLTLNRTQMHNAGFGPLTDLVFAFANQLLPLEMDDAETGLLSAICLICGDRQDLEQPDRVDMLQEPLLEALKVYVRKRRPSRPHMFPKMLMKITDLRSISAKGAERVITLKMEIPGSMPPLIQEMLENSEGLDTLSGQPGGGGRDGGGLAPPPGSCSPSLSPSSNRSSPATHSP
Summary of the method: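 Read-out: DR5-driven reporter transcript measured by RT-PCR, 6-FAM primer extension, HpaI digest and capillary electrophoresis. Human HepG2 liver cells carry transiently transfected cis-element reporter constructs; dosing lasts 24 h. Gain or loss of signal fitted against DMSO baseline.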

[10] = molecular target: Transcription factor E2F1 (Homo sapiens) (UniProt Q01094); test: ATG_E2F_CIS: Attagene CIS-FACTORIAL HepG2 Assay for human E2F Transcription Factor 1 (AID 2282935); details: HepG2 Attagene cis-reporter, E2F reporter RNA transcripts; actives raise or lower the signal
Chain of Transcription factor E2F1 (Homo sapiens) (Q01094 whole entry, looked up): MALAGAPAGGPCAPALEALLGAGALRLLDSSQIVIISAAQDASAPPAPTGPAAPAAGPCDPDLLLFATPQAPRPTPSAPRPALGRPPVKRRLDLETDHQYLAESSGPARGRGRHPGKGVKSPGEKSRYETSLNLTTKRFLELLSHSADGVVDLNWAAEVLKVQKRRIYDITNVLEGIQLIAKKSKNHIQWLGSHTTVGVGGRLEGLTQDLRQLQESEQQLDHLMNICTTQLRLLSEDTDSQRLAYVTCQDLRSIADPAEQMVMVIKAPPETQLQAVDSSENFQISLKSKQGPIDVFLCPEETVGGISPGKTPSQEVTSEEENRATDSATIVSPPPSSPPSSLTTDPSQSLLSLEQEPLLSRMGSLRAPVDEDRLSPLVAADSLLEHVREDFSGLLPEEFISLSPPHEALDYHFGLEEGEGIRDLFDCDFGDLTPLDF
Summary of the method: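 Transient MRTU transfection of HepG2; 24 h compound exposure; RNA → oligo(dT) RT → PCR → FAM label → HpaI cut → CE fluorescence. Gain/loss of signal fit against DMSO.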

Measured: AC50

Cc1occc(=O)c1OC(=O)C(C)C
inactive: all assays above

CC(=O)O[C@@H]1CC2CCC1(C)C2(C)C (some centres undefined)
inactive: all assays above

CCCCC1CCC(O)CC1 (centres undefined)
inactive: all assays above

Clc1ccc(C(c2ccccc2Cl)C(Cl)Cl)cc1 (centres undefined)
active: [3] 100 µM | [4] 25.2 µM | [5] 65.6 µM | [6] 100 µM
inactive: all other assays above

Cc1ccc(S(=O)(=O)Oc2ccc(N=Nc3ccc(-c4ccc(N=Nc5c(O)ccc6cc(S(=O)(=O)O)cc(S(=O)(=O)O)c56)c(C)c4)cc3C)cc2)cc1
active: [5] 30.1 µM | [8] 7.56 µM
inactive: all other assays above

O=C(O)c1ccc(O)cc1
inactive: all assays above

CCc1ncc(C)[nH]1
inactive: all assays above

CCC(C)=O
inactive: all assays above

CCCCCCCCCC(C)C=O (centres undefined)
inactive: all assays above

COC(C)(C)CCCC(C)CC=O (centres undefined)
inactive: all assays above

O=C(Nc1ccc2c(c1)Cc1ccccc1-2)C(F)(F)F
active: [5] 10.2 µM
inactive: all other assays above

CCOC(=O)CN
inactive: all assays above

CCOc1ccccc1O
inactive: all assays above

CCN(CCC#N)c1ccc(N=Nc2ccc([N+](=O)[O-])cc2)cc1
inactive: all assays above

CCCCCC(C)=O
inactive: all assays above

CCCCCCCCCCCCS(=O)(=O)Cl
inactive: all assays above

C=Cc1ccc(C(C)(C)C)cc1
active: [9] 76.1 µM
inactive: all other assays above

COc1ccc(COC(C)=O)cc1
inactive: all assays above

CCOC(=O)C(C#N)=C(c1ccccc1)c1ccccc1
active: [1] 63 µM | [4] 29.6 µM | [6] 178 µM | [8] 125 µM
inactive: all other assays above

Oc1ccc2cc(SSc3ccc4cc(O)ccc4c3)ccc2c1
inactive: [4] | [5] | [9] | [10]
active: [1] 62 µM | [2] 131 µM | [3] 26 µM | [6] 100 µM | [8] 57 µM

C=CCCC(=O)/C=C/C1C(C)=CCCC1(C)C (centres undefined)
active: [3] 140 µM | [4] 175 µM | [5] 53.2 µM | [6] 121 µM
not listed: [8]
inactive: all other assays above

CCOc1ccc(NC(=O)CC(C)=O)cc1
not listed: [7]
inactive: all other assays above

COc1cc(C(C)C)ccc1C
not listed: [8]
inactive: all other assays above

O=C1OC2(c3ccccc31)c1ccc(O)c(Br)c1Oc1c2ccc(O)c1Br
active: [5] 56.6 µM
not listed: [7] | [8]
inactive: all other assays above
